Common to all, as to assay: DAPPL (digital affinity profiling via proximity ligation, sequencing); 10 mM Tris-HCl pH 7.5, 50 mM NaCl, 1 mM DTT, 4% glycerol, room temperature, 30 min; GST-TFs on glutathione beads, 16-mer random dsDNA library, 0.1% formaldehyde crosslink after washing; high values mean tight binding
Common to all, as to details: protein: recombinant; tags: N-terminal GST; dsDNA, one strand shown

In one test the target is T1, FLI1 (Homo sapiens, UniProt Q01543 1-452).
T1 sequence: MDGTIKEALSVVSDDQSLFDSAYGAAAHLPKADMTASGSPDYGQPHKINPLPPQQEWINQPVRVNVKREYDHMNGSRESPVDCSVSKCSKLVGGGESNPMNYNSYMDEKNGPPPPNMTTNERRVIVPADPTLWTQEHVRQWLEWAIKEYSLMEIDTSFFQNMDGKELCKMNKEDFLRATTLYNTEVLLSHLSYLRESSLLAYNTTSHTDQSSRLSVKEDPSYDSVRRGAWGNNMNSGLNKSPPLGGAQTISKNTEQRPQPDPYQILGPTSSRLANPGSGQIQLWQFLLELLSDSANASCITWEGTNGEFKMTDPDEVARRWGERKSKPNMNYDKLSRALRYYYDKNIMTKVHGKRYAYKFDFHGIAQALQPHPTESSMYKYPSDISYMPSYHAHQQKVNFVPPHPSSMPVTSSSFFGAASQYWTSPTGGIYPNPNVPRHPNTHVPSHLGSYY
An outline of the steps: (§1)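 Pools of DNA-barcoded human transcription factors, expressed in yeast as GST fusions on glutathione beads and combined with a tag-only sample, were incubated with 200 nmole of a 16-mer random double-stranded DNA library. Incubation took 30 min at room temperature in Tris/NaCl/DTT/glycerol buffer and was followed by washing, 0.1% formaldehyde crosslinking, proximity ligation (BsaI/T4 ligase, 1 h, 37 °C), PCR amplification and sequencing on an Illumina NextSeq500. Binding signal is the ratio of a hexamer's read frequency for a factor to its frequency for the tag-only sample.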

Another test addresses T2, ELK1 (Homo sapiens, UniProt P19419 1-428).
T2 sequence: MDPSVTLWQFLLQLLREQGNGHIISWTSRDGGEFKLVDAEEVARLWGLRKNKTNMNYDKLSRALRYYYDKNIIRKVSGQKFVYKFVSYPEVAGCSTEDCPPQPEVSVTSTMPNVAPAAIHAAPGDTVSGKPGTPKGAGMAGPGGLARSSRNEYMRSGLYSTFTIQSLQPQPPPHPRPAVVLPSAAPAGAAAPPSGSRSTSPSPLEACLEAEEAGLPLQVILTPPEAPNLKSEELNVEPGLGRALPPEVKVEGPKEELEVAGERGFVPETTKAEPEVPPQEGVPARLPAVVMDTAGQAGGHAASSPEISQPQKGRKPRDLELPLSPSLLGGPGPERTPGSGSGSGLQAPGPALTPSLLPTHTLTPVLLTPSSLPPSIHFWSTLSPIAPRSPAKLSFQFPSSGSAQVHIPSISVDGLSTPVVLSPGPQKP
The essentials:
as §1

In the next test the target is T3, GABPA (Homo sapiens, UniProt Q06546 1-454).
T3 sequence: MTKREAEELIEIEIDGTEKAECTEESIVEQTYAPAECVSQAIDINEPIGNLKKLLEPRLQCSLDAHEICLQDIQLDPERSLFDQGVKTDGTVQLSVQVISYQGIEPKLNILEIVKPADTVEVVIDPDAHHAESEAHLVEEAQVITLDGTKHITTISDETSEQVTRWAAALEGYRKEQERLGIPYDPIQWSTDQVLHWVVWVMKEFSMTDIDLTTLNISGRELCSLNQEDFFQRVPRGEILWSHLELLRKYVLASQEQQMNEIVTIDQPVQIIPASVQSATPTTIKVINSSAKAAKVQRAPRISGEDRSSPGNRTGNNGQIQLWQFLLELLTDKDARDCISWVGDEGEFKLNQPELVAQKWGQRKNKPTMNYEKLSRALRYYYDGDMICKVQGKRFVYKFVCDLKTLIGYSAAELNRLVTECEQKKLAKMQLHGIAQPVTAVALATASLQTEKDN
The essentials: as §1

The next test has as its target T4, ERG (Homo sapiens, UniProt P11308 1-479).
T4 sequence: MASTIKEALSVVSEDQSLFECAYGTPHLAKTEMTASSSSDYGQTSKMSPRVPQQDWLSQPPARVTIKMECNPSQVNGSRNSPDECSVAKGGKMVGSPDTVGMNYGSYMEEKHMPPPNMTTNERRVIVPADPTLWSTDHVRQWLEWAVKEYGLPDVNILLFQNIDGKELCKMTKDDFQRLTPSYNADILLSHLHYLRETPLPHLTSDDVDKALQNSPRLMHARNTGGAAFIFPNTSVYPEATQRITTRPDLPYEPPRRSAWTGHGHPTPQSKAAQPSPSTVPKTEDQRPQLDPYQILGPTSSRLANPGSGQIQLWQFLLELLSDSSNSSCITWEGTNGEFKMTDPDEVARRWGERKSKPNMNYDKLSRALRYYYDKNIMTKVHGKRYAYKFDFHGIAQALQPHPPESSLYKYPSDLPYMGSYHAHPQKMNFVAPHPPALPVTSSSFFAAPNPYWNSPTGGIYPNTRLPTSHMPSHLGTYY
An outline of the steps:
as §1

For a further test, the target named is ELF1 (Homo sapiens, UniProt P32519 1-619). An outline of the steps: as §1
Chain of ELF1 (P32519 whole entry): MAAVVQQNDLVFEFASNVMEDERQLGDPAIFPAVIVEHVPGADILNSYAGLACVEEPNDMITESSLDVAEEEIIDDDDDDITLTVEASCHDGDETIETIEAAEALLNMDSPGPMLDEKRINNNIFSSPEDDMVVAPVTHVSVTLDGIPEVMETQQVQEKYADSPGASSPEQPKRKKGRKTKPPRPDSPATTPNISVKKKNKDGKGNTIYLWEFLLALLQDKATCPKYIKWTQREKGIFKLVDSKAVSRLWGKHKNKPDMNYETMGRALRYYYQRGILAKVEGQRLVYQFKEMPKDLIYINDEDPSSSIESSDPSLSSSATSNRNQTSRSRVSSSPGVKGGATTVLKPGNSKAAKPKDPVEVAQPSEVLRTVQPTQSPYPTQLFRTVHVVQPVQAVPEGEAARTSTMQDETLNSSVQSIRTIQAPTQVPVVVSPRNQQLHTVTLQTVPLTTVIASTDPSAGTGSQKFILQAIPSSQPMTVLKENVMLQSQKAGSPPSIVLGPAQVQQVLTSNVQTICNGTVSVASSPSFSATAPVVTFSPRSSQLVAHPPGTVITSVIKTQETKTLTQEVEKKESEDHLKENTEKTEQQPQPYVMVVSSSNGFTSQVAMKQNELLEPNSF
The target of a further test is T5, EHF (Homo sapiens, UniProt Q9NZC4 1-300).
T5 sequence: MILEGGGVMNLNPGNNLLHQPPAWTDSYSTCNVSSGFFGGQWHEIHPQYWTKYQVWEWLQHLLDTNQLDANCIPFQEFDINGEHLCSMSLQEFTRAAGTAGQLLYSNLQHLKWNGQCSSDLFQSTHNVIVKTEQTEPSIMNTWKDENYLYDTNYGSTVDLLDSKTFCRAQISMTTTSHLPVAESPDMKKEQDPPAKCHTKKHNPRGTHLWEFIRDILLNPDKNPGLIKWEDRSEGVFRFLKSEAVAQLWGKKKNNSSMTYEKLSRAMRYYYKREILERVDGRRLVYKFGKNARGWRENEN
The essentials:
as §1

For the next test, the target named is SPI1 (Homo sapiens, UniProt P17947 1-270). An outline of the steps: as §1
The target in the next test is SPIB (Homo sapiens, UniProt Q01892 1-262). An outline of the steps: as §1
Chain of SPIB (Q01892 whole entry): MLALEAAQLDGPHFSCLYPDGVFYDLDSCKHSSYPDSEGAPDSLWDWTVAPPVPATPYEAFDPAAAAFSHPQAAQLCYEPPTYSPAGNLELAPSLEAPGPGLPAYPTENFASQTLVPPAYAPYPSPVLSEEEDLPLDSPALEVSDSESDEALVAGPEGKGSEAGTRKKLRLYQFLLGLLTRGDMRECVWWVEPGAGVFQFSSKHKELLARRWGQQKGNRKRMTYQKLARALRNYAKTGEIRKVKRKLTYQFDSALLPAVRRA
In a further test the target is T6, ELK3 (Homo sapiens, UniProt P41970 1-407).
T6 sequence: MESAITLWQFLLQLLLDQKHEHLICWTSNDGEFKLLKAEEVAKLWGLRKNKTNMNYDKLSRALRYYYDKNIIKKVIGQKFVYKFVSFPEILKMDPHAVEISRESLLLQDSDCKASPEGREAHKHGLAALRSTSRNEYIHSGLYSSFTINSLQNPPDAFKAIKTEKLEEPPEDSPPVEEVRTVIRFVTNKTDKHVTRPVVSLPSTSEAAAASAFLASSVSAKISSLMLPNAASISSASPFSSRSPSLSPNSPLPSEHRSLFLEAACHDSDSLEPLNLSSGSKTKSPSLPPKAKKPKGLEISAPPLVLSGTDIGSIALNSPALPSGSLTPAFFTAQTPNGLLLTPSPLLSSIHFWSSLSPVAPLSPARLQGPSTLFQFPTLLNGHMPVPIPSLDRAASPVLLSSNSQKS
An outline of the steps:
as §1

For eight sequences, binding signal results are on record in paper PMC7862700, “An all-to-all approach to the identification of sequence-specific readers for epigenetic DNA modifications on cytosine”.

As for ACTAAA, the binding signal was 1.26 fold enrichment (6-mer frequency, TF over GST control) in the test with FLI1; 1.22 fold enrichment (6-mer frequency, TF over GST control) in the test with ELK1; 1.34 fold enrichment (6-mer frequency, TF over GST control) with GABPA; 1.3 fold enrichment (6-mer frequency, TF over GST control) with ERG; 1.32 fold enrichment (6-mer frequency, TF over GST control) in the test with ELF1; 1.21 fold enrichment (6-mer frequency, TF over GST control) with EHF. Also, the binding signal was 1.32 fold enrichment (6-mer frequency, TF over GST control) with SPI1; 1.28 fold enrichment (6-mer frequency, TF over GST control) with SPIB; 1.34 fold enrichment (6-mer frequency, TF over GST control) in the test with ELK3.
CCGCAT: the binding signal with FLI1 is 1.61 fold enrichment (6-mer frequency, TF over GST control); with ELK1, 1.59 fold enrichment (6-mer frequency, TF over GST control); with GABPA, 1.54 fold enrichment (6-mer frequency, TF over GST control); with ERG, 1.52 fold enrichment (6-mer frequency, TF over GST control); in the test with ELF1 it was 1.58 fold enrichment (6-mer frequency, TF over GST control); in the test with EHF, 1.61 fold enrichment (6-mer frequency, TF over GST control). The binding signal is 1.99 fold enrichment (6-mer frequency, TF over GST control) in the test with SPI1; 1.55 fold enrichment (6-mer frequency, TF over GST control) in the test with SPIB; 1.6 fold enrichment (6-mer frequency, TF over GST control) with ELK3.
For the sequence ATCTCG, the binding signal in the test with FLI1 was 1.41 fold enrichment (6-mer frequency, TF over GST control); with ELK1, 1.27 fold enrichment (6-mer frequency, TF over GST control); in the test with GABPA it was 1.42 fold enrichment (6-mer frequency, TF over GST control); with ERG it was 1.23 fold enrichment (6-mer frequency, TF over GST control); with ELF1, 1.39 fold enrichment (6-mer frequency, TF over GST control); with EHF, 1.34 fold enrichment (6-mer frequency, TF over GST control). The binding signal in the test with SPI1 is 1.37 fold enrichment (6-mer frequency, TF over GST control); with SPIB it was 1.26 fold enrichment (6-mer frequency, TF over GST control); with ELK3, 1.26 fold enrichment (6-mer frequency, TF over GST control).
On to TTATGT, for which the binding signal is 1.3 fold enrichment (6-mer frequency, TF over GST control) with FLI1; 1.3 fold enrichment (6-mer frequency, TF over GST control) with ELK1; 1.27 fold enrichment (6-mer frequency, TF over GST control) in the test with GABPA; 1.31 fold enrichment (6-mer frequency, TF over GST control) with ERG; 1.24 fold enrichment (6-mer frequency, TF over GST control) with ELF1; 1.28 fold enrichment (6-mer frequency, TF over GST control) with EHF. For the same sequence, the binding signal with SPI1 is 1.31 fold enrichment (6-mer frequency, TF over GST control); in the test with SPIB it was 1.32 fold enrichment (6-mer frequency, TF over GST control); with ELK3, 1.22 fold enrichment (6-mer frequency, TF over GST control).
Consider CGATGG, for which the binding signal is 1.36 fold enrichment (6-mer frequency, TF over GST control) with FLI1; 1.4 fold enrichment (6-mer frequency, TF over GST control) with ELK1; 1.36 fold enrichment (6-mer frequency, TF over GST control) in the test with GABPA; 1.34 fold enrichment (6-mer frequency, TF over GST control) with ERG; 1.32 fold enrichment (6-mer frequency, TF over GST control) with ELF1; 1.24 fold enrichment (6-mer frequency, TF over GST control) in the test with EHF. Further, the binding signal was 1.41 fold enrichment (6-mer frequency, TF over GST control) with SPI1; 1.58 fold enrichment (6-mer frequency, TF over GST control) in the test with SPIB; 1.4 fold enrichment (6-mer frequency, TF over GST control) with ELK3.
With TATAAT, the binding signal in the test with FLI1 is 1.14 fold enrichment (6-mer frequency, TF over GST control); in the test with ELK1, 1.24 fold enrichment (6-mer frequency, TF over GST control); in the test with GABPA, 1.12 fold enrichment (6-mer frequency, TF over GST control); in the test with ERG it was 1.07 fold enrichment (6-mer frequency, TF over GST control); in the test with ELF1 it was 1.18 fold enrichment (6-mer frequency, TF over GST control); in the test with EHF, 1.18 fold enrichment (6-mer frequency, TF over GST control). Moreover, the binding signal was 1.15 fold enrichment (6-mer frequency, TF over GST control) in the test with SPI1; 1.15 fold enrichment (6-mer frequency, TF over GST control) in the test with SPIB; 1.22 fold enrichment (6-mer frequency, TF over GST control) with ELK3.
Regarding AAATCT, the binding signal with FLI1 is 1.28 fold enrichment (6-mer frequency, TF over GST control); with ELK1, 1.21 fold enrichment (6-mer frequency, TF over GST control); in the test with GABPA, 1.23 fold enrichment (6-mer frequency, TF over GST control); in the test with ERG it was 1.31 fold enrichment (6-mer frequency, TF over GST control); in the test with ELF1, 1.3 fold enrichment (6-mer frequency, TF over GST control); in the test with EHF it was 1.2 fold enrichment (6-mer frequency, TF over GST control). The binding signal is 1.14 fold enrichment (6-mer frequency, TF over GST control) in the test with SPI1; 1.29 fold enrichment (6-mer frequency, TF over GST control) in the test with SPIB; 1.22 fold enrichment (6-mer frequency, TF over GST control) with ELK3.
Regarding CTCTGA, the binding signal is 1.18 fold enrichment (6-mer frequency, TF over GST control) with FLI1; 1.32 fold enrichment (6-mer frequency, TF over GST control) with ELK1; 1.22 fold enrichment (6-mer frequency, TF over GST control) in the test with GABPA; 1.21 fold enrichment (6-mer frequency, TF over GST control) with ERG; 1.25 fold enrichment (6-mer frequency, TF over GST control) in the test with ELF1; 1.3 fold enrichment (6-mer frequency, TF over GST control) in the test with EHF. Further, the binding signal with SPI1 was 1.17 fold enrichment (6-mer frequency, TF over GST control); in the test with SPIB, 1.31 fold enrichment (6-mer frequency, TF over GST control); with ELK3, 1.12 fold enrichment (6-mer frequency, TF over GST control).
